S-ASM inh: human S-ASM enzyme inhibition; 340,000 compounds, 0.006% hits; placental ASM, HMU-PC fluorogenic substrate, 60 min; P17405; AID 504937; Potency, µM (series often up to 57.5 µM), for inactives: at the highest dose activity change, negative = inhibition, hits mostly inhibitors
Target sequence (P17405 47-631 limits assumed): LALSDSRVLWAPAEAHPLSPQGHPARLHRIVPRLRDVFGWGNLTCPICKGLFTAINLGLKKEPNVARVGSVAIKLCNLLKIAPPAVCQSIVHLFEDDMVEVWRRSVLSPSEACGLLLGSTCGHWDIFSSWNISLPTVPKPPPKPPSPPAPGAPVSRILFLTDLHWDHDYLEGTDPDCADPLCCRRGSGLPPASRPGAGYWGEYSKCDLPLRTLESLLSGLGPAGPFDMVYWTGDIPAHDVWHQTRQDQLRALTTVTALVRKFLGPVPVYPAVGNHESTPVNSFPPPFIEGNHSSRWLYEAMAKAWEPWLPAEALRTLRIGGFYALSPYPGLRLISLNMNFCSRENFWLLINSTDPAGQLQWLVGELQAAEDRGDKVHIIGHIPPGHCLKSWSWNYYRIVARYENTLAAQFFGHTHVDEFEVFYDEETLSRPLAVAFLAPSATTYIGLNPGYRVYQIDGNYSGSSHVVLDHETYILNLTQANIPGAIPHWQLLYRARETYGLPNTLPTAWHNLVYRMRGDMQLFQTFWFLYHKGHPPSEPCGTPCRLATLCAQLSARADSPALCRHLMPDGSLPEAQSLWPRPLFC
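Fluorescence read-out (Ex 386 nm, Em 447 nm) after stopping the reaction at pH 10. Enzyme: ASM from human placenta; substrate HMU-PC0, 9 uM final; 60 min, 37 °C. Compound preincubation 10 min, ambient temperature.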
N370S GC mod: inhibitors or activators of N370S glucocerebrosidase for Gaucher disease; P04062; N370S GC spleen homogenate, 4MU-glucoside fluorescence; Potency, µM (titrated, usually from 59.4 µM), for the others: at the highest dose activity change, negative = inhibition, actives largely listed as inhibitors; 330,000 compounds, 0.092% hits;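 also: 0% = full enzyme activity and -100% = no enzyme basal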
AT treatment: candidate therapy for ataxia-telangiectasia. F2112 A-T fibroblasts, KAP-1 phosphorylation AlphaLISA; neocarzinostatin DNA damage 30 min before lysis. Potency, µM (titrated, usually from 57.5 µM), for inactives: top-dose activation, hits mostly activators. 320,000 compounds, 0.19% hits; also: % of control where 0% means no effect; nearly all actives have a fitted effect of over 45% in size
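hTERT-immortalized A-T patient fibroblasts (F2112), 500 cells/well in OPTI-MEM, 1% FBS, got compounds for 60 min, then NCS for 30 min at 37C. Lysates were then assayed for phospho-KAP-1 by AlphaLISA (anti-pKAP1 donor, anti-KAP1 acceptor beads), 6 hr at 25C.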
p53 reactivator: re-activators of mutant p53 | H1299 p53-A138V BP100-luciferase reporter, luminescence, 24 h | Potency, µM (series often up to 92.2 µM), without a hit: top-dose activity change, positive = activation, actives largely listed as activators | 320,000 compounds, 0.063% hits | AID 504706; also: % of control where 0% means no effect; nearly all actives have a fitted effect of over 45% in size
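p53-null H1299 cells stably carrying temperature-sensitive p53-A138V and a BP100-luciferase reporter were pinned with compounds (4-point, 1:5 series) and held 24 hrs at 37 deg C. Luminescence was read 10 min after detection reagent.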
* hit, by the source's call; i = inactive; ? = inconclusive; nt = no result given; ! = a repeat was not active; [ ] = dose if it differs, or a comment. Hits are enriched below; roughly 0.3% of the tested compounds scored in any of these assays. Calls follow the shape of the dose curve; as a rule, active = well fitted curve in the direction sought with a large enough effect; inconclusive = small, poorly fitted or top-dose-only effect, or another doubt; inactive = no such curve, though single readings can be large; an effect the other way counts as inactive or inconclusive. Potency is read from the fitted curve at half-maximal effect.

SMILES | S-ASM inh | N370S GC mod | AT treatment | p53 reactivator
Cc1cc(C)c2c(-c3ccc(-c4ccc(C(F)(F)F)cc4)cc3)cc(=O)oc2c1 | nt | -6% | nt | nt
O=C(/C=C/C=C/c1ccccc1)c1ccco1 | 23% | -10% | -2% | 22µM*
C#Cc1ccc([C@H]2C=C(C(=O)N3CCN(Cc4ccccc4)CC3)O[C@@H](OCc3ccc(CO)cc3)C2)cc1 | -2% | 5% | 16% | 1%
C=CCn1c(SCC(=O)Nc2ccc(N3CCOCC3)cc2)nnc1-c1ccco1 | 0% | -2% | 25µM* | 2%
CCCCCCc1cc2cc(C(=O)OCC)c(=O)oc2cc1O | i | 1% | 1% | -4%
Cc1ccc(OCCCCN2CCc3ccccc3C2)c(C)c1 | 1% | -22% | 35µM* | nt
CC(CC(C)(C)C)CP(=O)(O)CC(C)CC(C)(C)C (centres undefined) | nt | -1% | nt | nt
CCOC(=O)N1CCN(CC(=O)N2c3ccccc3Sc3ccccc32)CC1 | -2% | 25% | 18µM* | -1%
CCn1nc(NC(C)=O)c2cc3cccc(C)c3nc21 | 369% | -9% | 5% | -5%
COc1ccc(CNc2nc(NCc3ccc(OC)cc3)c3ncn(C(C)C)c3n2)cc1 | nt | -3% | nt | nt
CN(C)CC(C(=O)c1ccccc1)c1ccccc1 (centres undefined) | 1% | -12% | 32µM* | -41%
O=C(Nc1ccc(Cl)cc1)Nc1nc(-c2ccccc2O)cs1 | -4% | 0% | 40µM* | 3%
O=C(Cc1cccs1)N/N=C/c1ccco1 | 1% | 3% | 5% | 19%
CNc1ncnc2ccc(-c3cccc(OC)c3)cc12 | nt | 8.9µM* | nt | nt
COc1ccc(C2/C=C\CN(C(=O)C3CCCCC3)CC(=O)N2Cc2ccc(F)cc2)cc1 (centres undefined) | -6% | -1% | 26% | -2%
Cc1ccc(Cn2cccc(-c3nc4ccccc4s3)c2=O)cc1 | i | ? | 28µM* | 4%
Cc1cc2nc(/C=C/c3nc4cc(C)c(C)cc4[nH]3)[nH]c2cc1C | i | -9% | 22µM* | 4%
CC(=O)Nc1nc2cc(C(N)=O)ccc2s1 | 1% | nt | 6% | 4%
CCC[C@H]1CC(=O)C=C(c2ccsc2)ON1C(=O)OC(C)(C)C | 39% | nt | nt | nt
CCOC(=O)N1CCC(N2C(=O)c3ccccc3C2Nc2ccc3c(c2)OCCO3)CC1 (centres undefined) | 3% | 1% | 4% | ?
Cc1ccc2c(c1)C(c1ccccc1)N(C(=O)c1ccc(Br)o1)CC(=O)N2 (centres undefined) | -5% | 26% | 15% | -10%
CCN(CC)CCNc1nc(-n2nc(C)cc2C)nc2sc3c(c12)CC(C)(C)OC3 | -1% | -18% | 35µM* | 5%
Cc1ccc(S(=O)(=O)N2CCOCC2)cc1C(=O)N(C)CCOc1ccc(Cl)cc1 | -1% | 3% | 22µM* | -5%
Cc1cc(NC2CCCCC2)nc(NCc2ccccc2)n1 | -13% | 18µM* | 9% | -7%
Cc1cccc2cc(COC(=O)COc3ccccc3)c(=O)[nH]c12 | -4% | -4% | 22µM* | 0%
SMILES | S-ASM inh | N370S GC mod | AT treatment | p53 reactivator
N#C[C@H]1[C@H](c2ccccc2)[C@](C#N)(C(=O)c2ccccc2)[C@@H]2C=Cc3ccccc3N21 | nt | nt | 16µM* | -11%
C#CCOCCOCCOCCNc1nc(N2CCOCC2)nc(N2CCN(C(=O)CCCCCCCCCCNC(=O)[C@H]([C@@H](C)CC)n3cc(CCCCN=C(N)N)nn3)CC2)n1 | 0% | ? | 17% | 2%
Cc1cn(C2CC3OCC(NC(=O)C(Cc4ccccc4)NC(=O)OC(C)(C)C)C3O2)c(=O)[nH]c1=O (centres undefined) | nt | -5% | nt | nt
Cc1ccc(C(C)C)c(OCCCN2CCc3ccccc3C2)c1 | 0% | ? | ? | 11%
C/C=C(\C)C(=O)O[C@H]1C[C@@]2(C)CCC(C(C)C)C2(O)CC[C@@]1(C)O (some centres undefined) | nt | 0% | nt | nt
COc1ccc(-c2cnc(N)nc2-c2ccc(OCc3ccccc3)cc2O)cc1 | -6% | -3% | -2% | -3%
CC1(C)CC(=O)C(N=Nc2cccc(S(=O)(=O)N3CCOCC3)c2)=C(O)C1 | -1% | -21% | 18µM* | 4%
CC(/C=C/C(=O)NO)=C\[C@@H](C)C(=O)c1ccc(N(C)C)cc1 | nt | 18µM*! | nt | nt
O=S(=O)([N-]c1nc2ccccc2nc1-n1cc[n+](Cc2ccccc2)c1)c1ccc(Cl)cc1 | 376% | 13% | 20µM* | 1%
C=Cc1c(C)/c2[n-]/c1=C\c1[n-]c(c(CC)c1C)/C=c1\[n-]c3c(c1C)C(=O)C(C(=O)[O-])C=3c1[n-]c(c(C)c1CCC(=O)[O-])\C=2.[Cu].[Na+].[Na+] (centres undefined) | nt | -25% | nt | nt
Cc1ccc(-c2cc(=O)c3cc(C)ccc3[nH]2)cc1 | -1% | -2%[89.1 µM] | 9% | 22µM*
O=C(CN1CCN(c2ccccn2)CC1)Nc1cccc(Br)c1 | -3% | -27% | 16µM* | 0%
CCCCc1nc2c(c3c1C[C@H](C)OC3)CN(C(=O)Nc1cccc(C#N)c1)CC2 | nt | 2%[12.8 µM] | nt | nt
COc1ccc(C2/C=C\CN(C(=O)C3CCCC3)CC(=O)N2Cc2ccc(F)cc2)cc1 (centres undefined) | -8% | -4% | 14µM* | 1%
COc1ccc(-c2sc3ccccc3c2C#Cc2cncn2C)cc1 | 226% | nt | 32µM* | -3%
CN1CCN(NC(=O)c2cn(-c3ccccc3)nc2-c2cccs2)CC1 | 0% | -10% | 9% | -1%
C#CCOCCOCCOCCNc1nc(N2CCN(C(=O)CCCCCCCCCCNC(=O)[C@H]([C@@H](C)CC)n3cc(CCCCN=C(N)N)nn3)CC2)nc(N2CCN(C(=O)CCCCCCCCCCNC(=O)[C@H](CCCN=C(N)N)n3cc(C[C@@H](C)CC)nn3)CC2)n1 | nt | 8.9µM* | -5% | -9%
C[C@@H]1C[C@@H]2OC(=O)[C@]3(C)[C@H]2[C@@H](OC3(C)O)[C@]2(C)C(=O)C=C[C@H]12 (some centres undefined) | 14% | ? | 40µM* | -9%
CC(C)C[C@H](NC(=O)[C@H](CC(C)C)NC(=O)[C@@H](Cc1c[nH]c2ccccc12)NC(=O)[C@H](Cc1ccccc1)NC(=O)[C@@H](Cc1c[nH]c2ccccc12)NC(=O)[C@H](CCC(N)=O)NC(=O)[C@H](CCC(N)=O)NC(=O)[C@@H]1CCCN1C(=O)[C@H](CCCCN)NC(=O)[C@@H]1CCCN1C(=O)[C@H](N)CCCN=C(N)N)C(N)=O | nt | -3% | nt | nt
CC(=O)N[C@H]1CSSC[C@@H](C(=O)N2CCC[C@H]2C(=O)N2CCC[C@H]2C(=O)N[C@@H](CCCCN)C(=O)N[C@@H](CC(=O)O)C(N)=O)NC(=O)CNC(=O)[C@H](Cc2c[nH]c3ccccc23)NC(=O)[C@H](CCCNC(=N)N)NC(=O)[C@@H](Cc2ccc3ccccc3c2)NC(=O)[C@H](Cc2cnc[nH]2)NC(=O)[C@H](CCC(=O)O)NC1=O | nt | -2% | nt | nt
N#CC(=C(/N)Sc1ccccc1N)/C(C#N)=C(\N)Sc1ccccc1N | nt | -2% | nt | nt
Cc1ccc(C(C)C)c(OCCCN(C)Cc2ccccc2)c1 | -3% | ? | 35µM* | 5%
CCOC(=O)C1=C(c2ccccc2)NC(N)=NC1c1ccc(OCc2ccc(Cl)cc2)c(OC)c1 (centres undefined) | -16% | 22µM* | 0% | -12%
CC(C)CC[n+]1ccn(-c2nc3ccccc3nc2[N-]S(=O)(=O)c2ccccc2)c1 | i | 23% | 1% | -6%
Nc1nnn(CC(=O)N/N=C/c2ccncc2)n1 | 0% | 1% | 9% | 0%
N#Cc1cc(-c2ccccc2)nc(NN)n1 | 0% | 0% | -11% | -4%
